# An excerpt weighted towards active compounds, which were near 6.7% of everything screened.
# GDH-TPI inh: GDH-TPI coupled enzyme inhibition counter-screen; GDH-TPI coupled enzyme counterscreen, NADH absorbance; actives 1.2% (n = 360,000); inhibition, % at 4.8 µM; in the data active = inhibition above about 30%;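 also: 0% = DMSO wells and 100% = wells lacking the enzyme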
# BoNT A protease: blocks Botulinum neurotoxin A light chain protease | multiplex microsphere protease substrate cleavage, flow cytometry | inhibition, % at 10 µM | actives 0.17% (n = 360,000) | AID 588499; also: plate controls were buffer without enzyme for full effect and enzyme alone for no effect
# FBA Mtb inh: inhibitors of M. tuberculosis fructose-bisphosphate aldolase | AID 588726 | actives 2.3% (n = 360,000) | inhibition, % at 1 µM | purified M. tuberculosis FBA, fluorescence read-out | P9WQA3; in the data active = inhibition above about 27%;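 also: 0% = vehicle and 100% = reference inhibitor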
# Target sequence (P9WQA3 whole entry, looked up): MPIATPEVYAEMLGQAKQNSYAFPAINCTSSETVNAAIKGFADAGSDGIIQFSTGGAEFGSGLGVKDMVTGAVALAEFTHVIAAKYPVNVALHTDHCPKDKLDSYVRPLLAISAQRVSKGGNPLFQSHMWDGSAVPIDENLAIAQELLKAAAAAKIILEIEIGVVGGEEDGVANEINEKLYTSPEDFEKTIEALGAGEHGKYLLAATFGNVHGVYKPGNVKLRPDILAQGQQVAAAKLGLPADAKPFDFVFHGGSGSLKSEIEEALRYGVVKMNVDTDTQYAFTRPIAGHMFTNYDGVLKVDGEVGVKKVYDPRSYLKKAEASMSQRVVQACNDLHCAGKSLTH
# BoNT F protease: blocks Botulinum neurotoxin F light chain protease; inhibition, % at 10 µM; Multiplex microsphere protease cleavage assay, flow cytometry; actives 0.22% (n = 360,000); in the data active = inhibition above about 35%, passing the limit was not always enough; inconclusive = no clear call, values can overlap the other calls; also: plate controls were buffer without enzyme for full effect and enzyme alone for no effect
# Anthrax LF prot: blocks Bacillus anthracis lethal factor protease. multiplex microsphere protease cleavage assay, LF. inhibition, % at 10 µM. P15917. actives 0.12% (n = 360,000); also: plate controls were buffer without enzyme for full effect and enzyme alone for no effect
# Autofluor counter: flagged as autofluorescent in microsphere protease counterscreen; compound autofluorescence counterscreen, microsphere flow cytometry; hits give high values; fluorescence intensity (no concentration beside the values); actives 3.1% (n = 360,000); in the data active = fluorescence intensity above about 16000; inconclusive = no clear call, values can overlap the other calls
# * hit, by the source's call; ? = inconclusive; nt = no result shown; + = active, no number. Rule as the data show it, unless noted: active = inhibition above about 30%; inconclusive = no clear call, values can overlap the other calls; inactive = below that.
SMILES,GDH-TPI inh,BoNT A protease,FBA Mtb inh,BoNT F protease,Anthrax LF prot,Autofluor counter
Cn1c(=O)c(NCCO)c2c3c(cccc31)C(=O)c1ccccc1-2,5,6,-2,10,1,4675
COc1ccc(-c2cc(C(=O)N3CCN(c4ccccn4)CC3)c3ccccc3n2)cc1,22,-1,10,-6,-1,11887
COCc1cc(C)n(CC(=O)Nc2ccc(Cl)cc2Cl)c(=O)c1C#N,31,-2,122*,-28,0,4968
CCCn1c(C)cc(/C=C(\C#N)C(=O)O)c1C,31*,0,2,0,0,2032
COc1ccc(Cc2c(-c3ccccc3)nc3ccc(Br)cn23)c(C)c1,nt,40*,0,-1,21,5928
Cc1ccc(NC(=O)c2cc(S(=O)(=O)N3CCC4(CC3)OCCO4)ccc2F)cc1,0,3,1,5,0,22105*
COc1cc(CNc2ccc3[nH]c(=O)[nH]c3c2)ccc1OCc1ccccc1C,9,6,14,-43,-6,3077
Cc1cc(-c2ccc(C)c(S(=O)(=O)NCCCN3CCCCCC3)c2)on1,6,0,3,0,0,6437
CC(C)(C)NC(=O)CSc1nnc(-c2ccco2)n1Cc1ccco1,4,-1,1,-1,-4,16522*
O=C(CNC(=O)Cc1ccccc1)NCC(=O)OCC(=O)c1ccc(Cl)cc1,8,0,0,3,0,2031
Cc1ccc(OCCSc2nnc(-c3cccs3)n2C)cc1,-3,?,0,-2,1,20327*
CC(=O)Nc1ccc(NC(=O)C2CCCN(c3ncccn3)C2)cc1 (stereo not drawn),2,-1,8,1,0,4477
O=C(c1cccc(S(=O)(=O)N2CCOCC2)c1)N1CCN(c2ccc(F)cc2)CC1,-2,4,3,5,-5,21227*
Cc1c(-c2cccc(NC(=O)c3cccs3)c2)nc2ncccn12,11,0,+,0,1,2060
O=C(NCCCn1ccnc1)c1cc(-c2cccnc2)nc2ccc(Br)cc12,8,0,0,1,-9,4431
Cc1cc(=O)[nH]c(N/N=C/c2ccc(Br)s2)n1,42*,-2,-4,-9,-1,3100
CCOC(=O)C1CCCN(C(=S)Nc2ccc(Nc3ccccc3)cc2)C1 (stereo not drawn),3,0,-4,-7,1,3346
Cc1ccccc1NC(=O)Cc1nnc(SCC(=O)c2ccc(Br)cc2)n1C,-2,?,0,7,-3,18692*
CN1CCN(C(=O)CCCOc2ccc(Cl)cc2Cl)CC1,1,-3,-3,-6,-3,17214*
O=C(COC(=O)COc1ccccc1)Nc1cccc([N+](=O)[O-])c1,3,0,0,-1,-1,4568
Nc1c(C(=O)c2cccs2)oc2ccccc12,7,3,2,3,9,8717
Cc1cccc(C)c1NC(=O)c1sccc1SCc1cccc(C(F)(F)F)c1,10,-4,-3,-6,-2,17658*
O=C(CSc1nc(C2CC2)nc2ccccc12)N1CCCCC1,-1,0,1,2,0,5466
COc1ccc(N2CCN(Cc3nc4c(c(=O)n(C)c(=O)n4C)n3CC(C)=O)CC2)cc1,-4,-2,0,-2,-2,20509*
CC(C)CS(=O)(=O)C1=NN2C(=N)/C(=C\c3ccc(OC(=O)c4ccco4)cc3)C(=O)N=C2S1,34*,-2,-2,1,-3,5819
SMILES,GDH-TPI inh,BoNT A protease,FBA Mtb inh,BoNT F protease,Anthrax LF prot,Autofluor counter
CC(C)C1Oc2ccccc2N(CC(=O)NCCCN2C(C)CCCC2C)C1=O (stereo not drawn),2,0,5,2,2,23299*
COc1ccc(NC(=O)C(CC(=O)O)Cc2ccccc2)cc1 (stereo not drawn),9,2,0,3,4,22396*
COc1cc(OC)c2ccc(=O)oc2c1,13,0,+,0,-3,5622
O=C(Nc1ccc(-c2nc3cc(NC(=O)c4cccs4)ccc3o2)cc1)c1cccs1,0,-6,1,-4,-1,22139*
Nc1c(C(=O)c2ccccc2)oc2ccc([N+](=O)[O-])cc12,34*,-1,3,-5,5,3860
CCN1CCCC1CN(Cc1cc2ccc(C)cc2[nH]c1=O)C(=S)Nc1ccccc1C(=O)OC (stereo not drawn),6,3,4,5,-5,5052
CCN(CC)c1ccc2cc(C(C)=O)c(=O)oc2c1,4,3,-38,1,1,4680
CC(C(=O)N1CCN(c2ccc(Cl)cc2)CC1)c1ncc(C(F)(F)F)cc1Cl (stereo not drawn),2,-1,-2,-1,-3,16547*
Cc1ccccc1-c1nc2ccccc2[nH]1,9,0,6,-2,-4,2335
Cc1ccc(-c2cc(C(F)(F)F)nc(SCC(=O)c3cccc([N+](=O)[O-])c3)n2)cc1,21,-4,2,-28,-12,8580
CCOC(=O)c1ccc(-n2c(CN3CCC(O)CC3)nc3ccc([N+](=O)[O-])cc3c2=O)cc1,45*,0,0,-11,-6,5102
COC(=O)CSc1nc(C)cc(Oc2ccccc2)n1,4,-1,0,-1,-2,5956
Cc1ccc(-c2nc(Cl)nc3ccccc23)cc1,4,0,7,-5,-3,4522
O=C(CC(c1ccccc1)c1ccccc1)Nc1ccncc1,4,-1,1,2,0,4232
C=CCNCCCCOc1ccc(Br)cc1C,6,2,-3,-4,-1,2515
C=CCn1c(C)nnc1SCC(=O)N1c2ccccc2NC(=O)C1(C)C,-1,-1,0,-9,-12,4051
O=C(Nc1ccc2oc(-c3ccncc3)nc2c1)c1cccs1,22,0,16,9,1,3262
Nc1nn(-c2ccccc2)nc1C(=O)OCc1ccccc1F,4,-2,135*,-10,-4,4549
COC(=O)Cc1c(C)nc2nc(NCc3c(F)cccc3Cl)[nH]n2c1=O,-2,0,0,1,1,2820
N#C/C(=C\c1ccc(OCc2ccc(F)cc2)cc1)C(=O)Nc1cccc(C(=O)O)c1,73*,-1,-6,2,-4,3618
O=C(OCC#CCSc1nnc(-c2ccccc2)o1)c1cccs1,11,-2,2,-3,-3,17034*
Cn1cc(/C=N/NC(=O)c2cccc([N+](=O)[O-])c2)c2ccccc21,37*,-1,-1,-12,-3,9925
Cn1cccc1/C=C1\SC(=Nc2ccccc2)NC1=O,11,2,1,36*,13,3910
Cc1ccc(C(=O)NCc2ccc3c(c2)OCO3)c(Cl)c1,6,0,4,4,-3,2788
COc1ccccc1CCNC(=O)C1CCC(=O)N(Cc2ccccc2OC)C1 (stereo not drawn),-2,0,4,0,-2,4569
Cc1c(NS(=O)(=O)c2cccc(C(=O)NCc3cccc(Cl)c3)c2)c(=O)n(-c2ccccc2)n1C,-6,-1,1,-11,-4,3948
CNc1cnc(-c2ccc(O)c(OC)c2)cn1,2,0,2,-6,1,3472

# Assay outcomes as filed in PubChem BioAssay.
